In PubChem BioAssay (Tox21) one finds Potency data, which are given here for eight compounds.

Each structure is given as a SMILES string. Inconclusive results are not listed. Active and inactive are the calls of the source. Unless noted, the call rests on the fitted dose curve.

Assay [1] can be described thus: Nuclear factor erythroid 2-related factor 2/antioxidant responsive element (Nrf2/ARE) small molecule agonists: qHTS cell viability counter screen in human keratinocytes (AID 1919968; active means well fitted curve in the direction sought with a large enough effect in the repeat runs; an effect the other way counts as inactive or inconclusive; further: nearly all actives have a fitted effect of over 55% in size; further: potency means the concentration at half of the fitted maximal effect). In short, it runs like this:
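Parallel cytotoxicity read: KeratinoSens HaCaT cells, compound treatment 23 h, viability by CellTiter-Fluor fluorescence 1 h post-reagent.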
A general note: In qHTS, concentration-response curves come from the screen itself.

Assay [2] in a line: Nuclear factor erythroid 2-related factor 2/antioxidant responsive element (Nrf2/ARE) small molecule agonists: luciferase reporter gene qHTS assay in human keratinocytes (AID 1919969). Further: nearly all actives have a fitted effect of over 35% in size. Further: potency means the concentration at half of the fitted maximal effect. Background: In a reporter assay the amount or activity of a reporter protein is the signal.
Assay [3] concerns the target Gonadotropin-releasing hormone receptor (Homo sapiens) (UniProt P30968). Briefly: Human gonadotropin-releasing hormone receptor (GnRHR) small molecule agonists, calcium flux assay in GnRHR-HEK293 cells (AID 1920063). Further: nearly all actives have a fitted effect of over 35% in size. In outline:
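Calcium flux, agonist mode, human GnRHR stably integrated in HEK293; dye 1 h at 37 C before compound; Ex/Em=480/540 kinetic read, 3 min; 15 concentrations, triplicate.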
(Calcium assays in cells follow changes in intracellular calcium, usually with a dye or a luminescent sensor.)

The target in assay [4] is KiSS-1 receptor (Homo sapiens) (UniProt Q969F8). Put plainly: Human kisspeptin (KISS1R) small molecule agonists, calcium flux assay in KISS1R-HEK293 cells (AID 1920064; active means well fitted curve in the direction sought with a large enough effect in the repeat runs; an effect the other way counts as inactive or inconclusive). In short, it runs like this: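 Triplicate 15-concentration series were applied to dye-loaded human KISS1R HEK293 cells, and agonist-evoked calcium fluorescence was captured for 3 min.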
Assay [5] is described as follows: p53 small molecule agonists, cell-based qHTS assay with human liver microsomes (AID 1963577).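 Further: p53 response element beta-lactamase reporter cells with liver microsomes plus NADPH.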 In outline:
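In this qHTS, p53 response-element beta-lactamase cells receive test compound together with a microsome/NADPH activating system (0.5 mg/mL final each) and are incubated 16 h at 37 C before LiveBLAzer fluorescence detection.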

A short description of assay [6]: p53 small molecule agonists, cell-based qHTS assay with rat liver microsomes (AID 1963578). In outline:
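Agonist mode in p53RE-bla reporter cells, with compounds co-incubated 16 h at 37 C alongside 0.5 mg/mL rat liver microsomes and 0.5 mg/mL NADPH (final), followed by a 2 h LiveBLAzer detection step.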

The nature of assay [7]: p53 small molecule agonists, cell-based qHTS assay with human liver microsomes: qHTS cell viability counter screen (AID 1963579). Further: nearly all actives have a fitted effect of over 45% in size. Further: potency means the concentration at half of the fitted maximal effect. In short, it runs like this:
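Metabolically activated exposure: compounds, human liver microsomes and NADPH (0.5 mg/mL final apiece) were added to p53RE-bla cells seeded 5 h earlier, left 16 h at 37 C, and then assessed for viability by CellTiter-Glo luminescence.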

Assay [8] can be described thus: p53 small molecule agonists, cell-based qHTS assay with rat liver microsomes: qHTS cell viability counter screen (AID 1963580). Further: nearly all actives have a fitted effect of over 45% in size. In outline: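 Counter screen for cytotoxicity under metabolic activation: rat liver microsomes and NADPH, 0.5 mg/mL final each, added with compounds to p53RE-bla HCT-116 cells; 16 h at 37 C, then ATP luminescence read.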
The nature of assay [9]: p53 small molecule agonists, cell-based qHTS assay: qHTS cell viability counter screen (AID 1963581). Further: nearly all actives have a fitted effect of over 45% in size. In short, it runs like this: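 Multiplexed with the reporter read, a CellTiter-Glo step (30 min, room temperature) gauges ATP-based viability of HCT-116 p53RE-bla cells after 16 h compound incubation at 37 C.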
Assay [10] addresses 5-hydroxytryptamine receptor 2A (Homo sapiens) (UniProt P28223). Put plainly: 5-hydroxytryptamine receptor 2A (HTR2A) small molecule antagonists, cell-based qHTS assay (AID 1963586). Further: nearly all actives have a fitted effect of over 45% in size. In outline: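 CHO cells stably expressing human HTR2A were plated for 18 h at 37 C, then loaded with calcium dye for 1 h. Compounds were preincubated 5 min at room temperature before DOI (4 nM solution) was added. Kinetic fluorescence was read for 3 min.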

Assay [11] shares this target. Briefly: 5-hydroxytryptamine receptor 2A (HTR2A) small molecule agonists, cell-based qHTS assay (AID 1963587). Further: nearly all actives have a fitted effect of over 30% in size. In short, it runs like this: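 HTR2A-CHO cells, plated 18 h at 37 C/5% CO2, dye-loaded 1 h at 37 C; compounds in DMSO added by pin tool (agonist mode). Intracellular calcium flux read as kinetic fluorescence on FDSS over 2 min at 1 s intervals.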
In assay [12] the target is Muscarinic acetylcholine receptor M1 (Homo sapiens) (UniProt P11229). Put plainly: Cholinergic receptor muscarinic 1 (CHRM1) small molecule antagonists, cell-based qHTS assay (AID 1963588). Further: nearly all actives have a fitted effect of over 40% in size. In short, it runs like this:
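Compounds were tested at 15 concentrations in three independent runs. Dye-loaded CHRM1-CHO cells were exposed 5 min at room temperature before stimulation by acetylcholine added at 50nM. Intracellular calcium was read kinetically on FDSS for 3 min.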

Assay [13] shares this target. Briefly: Cholinergic receptor muscarinic 1 (CHRM1) small molecule agonists, cell-based qHTS assay (AID 1963589). Further: nearly all actives have a fitted effect of over 35% in size. In short, it runs like this:
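qHTS, 15-point titration, 3 independent runs: compounds pin-transferred onto dye-loaded CHRM1-CHO cells (human M1), calcium fluorescence followed every second to detect agonism.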

For assay [14], the target named is Beta-2 adrenergic receptor (Homo sapiens) (UniProt P07550). Briefly: Adrenergic beta2 receptor (ADRB2) small molecule antagonists, cell-based qHTS assay (AID 1963592). Further: series mostly up to about 92 µM; nearly all actives have a fitted effect of over 50% in size. In short, it runs like this: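 Assay format: CHO-ADRB2 cells, 18-20hr seeding at 37C/5% CO2, then compound plus 1nM isoproterenol agonist mix for 0.5hr RT. Homogeneous time-resolved fluorescence cAMP detection after 1hr, expressed as 665/615 nm ratio.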

Assay [15] deals with D(2) dopamine receptor (Homo sapiens) (UniProt P14416). Put plainly: Dopamine D2 receptor (DRD2) small molecule agonists, cell-based qHTS assay (AID 1963594). Further: nearly all actives have a fitted effect of over 35% in size. In outline: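 HEK293 cells stably expressing DRD2 were cultured 24 h at 37 C, then given Ro20-1724 (0.1 mM final) and compounds for 10 min at room temperature. NKH477 (200nM) was then added for 30 min. cAMP was read by HTRF.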

Assay [16] can be described thus: cAMP Responsive Elements (CRE) small molecule antagonists, cell-based qHTS assay (AID 1963591; active means well fitted inhibition curve with a large enough effect in the signal ratio in the repeat runs, not every such curve was filed as active; the % refers to the signal ratio). In outline:
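Fluorescence intensity from cleaved LiveBLAzer B/G substrate (2 h, room temperature) quantified CRE-bla activity in HEK 293T cells exposed 3 h to compound with 0.25 uM final NKH477.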

Assay [17] concerns the target D(2) dopamine receptor (Homo sapiens) (UniProt P14416). Briefly: Dopamine D2 receptor (DRD2) small molecule antagonists, cell-based qHTS assay (AID 1963595; active means well fitted inhibition curve with a large enough effect in the signal ratio in the repeat runs, with a control signal flat; the % refers to the signal ratio). In outline: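 HEK293 cells stably expressing DRD2 were preincubated with 0.1 mM Ro20-1724, then with compound for 10 min at room temperature. Cells were stimulated with 200 nM NKH477 plus 12 nM quinpirole for 30 min, and cAMP was read by HTRF.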

Assay [18] can be described thus: p53 small molecule agonists, cell-based qHTS assay (AID 1963582; active means well fitted activation curve with a large enough effect in the signal ratio in the repeat runs, not every such curve was filed as active; the % refers to the signal ratio). In short, it runs like this: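 Beta-lactamase reporter cells (p53RE-bla) treated with compounds for 16 h at 37 C; FRET substrate, 2 h, room temperature; fluorescence intensity.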
A short description of assay [19]: cAMP Responsive Elements (CRE) small molecule agonists, cell-based qHTS assay (AID 1963590). In outline: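 Quantitative HTS for CRE agonists: HEK 293T CRE-bla cells, overnight plating, 3 h compound incubation at 37 C/5% CO2, then 2 h room-temperature LiveBLAzer B/G FRET substrate loading.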

Sequence of KiSS-1 receptor (Homo sapiens) (Q969F8 whole entry, looked up): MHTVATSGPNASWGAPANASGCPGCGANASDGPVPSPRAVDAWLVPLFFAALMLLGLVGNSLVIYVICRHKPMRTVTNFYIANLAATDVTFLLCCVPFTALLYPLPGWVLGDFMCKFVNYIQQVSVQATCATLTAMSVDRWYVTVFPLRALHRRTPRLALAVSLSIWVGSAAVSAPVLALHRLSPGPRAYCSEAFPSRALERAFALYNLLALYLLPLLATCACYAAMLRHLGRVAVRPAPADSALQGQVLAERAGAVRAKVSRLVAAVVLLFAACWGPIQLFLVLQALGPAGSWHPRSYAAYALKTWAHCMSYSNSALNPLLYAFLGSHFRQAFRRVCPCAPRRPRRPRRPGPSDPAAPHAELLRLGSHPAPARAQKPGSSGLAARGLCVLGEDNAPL
Sequence of D(2) dopamine receptor (Homo sapiens) (P14416 whole entry, looked up): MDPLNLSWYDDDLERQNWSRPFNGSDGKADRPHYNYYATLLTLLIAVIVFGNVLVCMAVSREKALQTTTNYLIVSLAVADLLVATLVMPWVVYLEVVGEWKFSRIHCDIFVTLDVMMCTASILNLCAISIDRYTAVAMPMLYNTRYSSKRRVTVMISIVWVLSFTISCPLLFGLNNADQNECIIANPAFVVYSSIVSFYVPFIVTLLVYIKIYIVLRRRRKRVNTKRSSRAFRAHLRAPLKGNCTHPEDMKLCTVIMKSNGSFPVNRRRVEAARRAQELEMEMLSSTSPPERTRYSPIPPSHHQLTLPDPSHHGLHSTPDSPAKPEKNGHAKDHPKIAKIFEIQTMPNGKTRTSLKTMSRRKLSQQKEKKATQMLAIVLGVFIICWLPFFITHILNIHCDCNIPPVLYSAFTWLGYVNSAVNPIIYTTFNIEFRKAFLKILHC
Sequence of Gonadotropin-releasing hormone receptor (Homo sapiens) (P30968 whole entry, looked up): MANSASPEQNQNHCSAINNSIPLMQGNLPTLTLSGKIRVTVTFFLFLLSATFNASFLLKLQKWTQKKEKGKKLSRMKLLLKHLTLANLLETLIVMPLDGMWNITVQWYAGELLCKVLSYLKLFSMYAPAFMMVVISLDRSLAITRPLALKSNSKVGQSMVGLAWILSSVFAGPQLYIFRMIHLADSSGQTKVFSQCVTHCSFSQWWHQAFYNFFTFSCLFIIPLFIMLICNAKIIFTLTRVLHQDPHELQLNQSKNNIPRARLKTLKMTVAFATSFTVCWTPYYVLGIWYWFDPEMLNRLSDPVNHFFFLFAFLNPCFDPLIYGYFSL
Sequence of Muscarinic acetylcholine receptor M1 (Homo sapiens) (P11229 whole entry, looked up): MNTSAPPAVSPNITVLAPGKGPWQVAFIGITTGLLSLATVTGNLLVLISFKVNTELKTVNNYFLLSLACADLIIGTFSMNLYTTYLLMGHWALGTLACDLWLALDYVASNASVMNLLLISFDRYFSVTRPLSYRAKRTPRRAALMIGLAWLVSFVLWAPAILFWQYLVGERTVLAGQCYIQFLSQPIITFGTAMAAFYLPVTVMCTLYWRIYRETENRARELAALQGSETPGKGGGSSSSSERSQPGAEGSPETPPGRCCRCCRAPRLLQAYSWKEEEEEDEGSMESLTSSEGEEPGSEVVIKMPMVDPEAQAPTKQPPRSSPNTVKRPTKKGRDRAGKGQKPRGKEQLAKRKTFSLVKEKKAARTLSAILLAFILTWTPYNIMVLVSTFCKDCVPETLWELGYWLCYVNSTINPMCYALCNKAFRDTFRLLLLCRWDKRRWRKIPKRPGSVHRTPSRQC
Sequence of Beta-2 adrenergic receptor (Homo sapiens) (P07550 whole entry, looked up): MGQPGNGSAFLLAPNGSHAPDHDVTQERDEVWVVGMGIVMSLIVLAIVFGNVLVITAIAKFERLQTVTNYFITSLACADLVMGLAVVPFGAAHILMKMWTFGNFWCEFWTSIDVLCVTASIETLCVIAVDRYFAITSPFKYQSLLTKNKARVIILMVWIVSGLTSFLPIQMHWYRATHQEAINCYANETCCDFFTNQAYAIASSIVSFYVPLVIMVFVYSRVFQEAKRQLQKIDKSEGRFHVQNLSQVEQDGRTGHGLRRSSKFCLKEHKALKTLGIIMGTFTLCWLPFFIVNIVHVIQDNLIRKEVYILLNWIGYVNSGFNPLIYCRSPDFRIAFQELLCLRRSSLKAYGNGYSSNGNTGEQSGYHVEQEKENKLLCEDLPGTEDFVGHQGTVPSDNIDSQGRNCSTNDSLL
Sequence of 5-hydroxytryptamine receptor 2A (Homo sapiens) (P28223 whole entry, looked up): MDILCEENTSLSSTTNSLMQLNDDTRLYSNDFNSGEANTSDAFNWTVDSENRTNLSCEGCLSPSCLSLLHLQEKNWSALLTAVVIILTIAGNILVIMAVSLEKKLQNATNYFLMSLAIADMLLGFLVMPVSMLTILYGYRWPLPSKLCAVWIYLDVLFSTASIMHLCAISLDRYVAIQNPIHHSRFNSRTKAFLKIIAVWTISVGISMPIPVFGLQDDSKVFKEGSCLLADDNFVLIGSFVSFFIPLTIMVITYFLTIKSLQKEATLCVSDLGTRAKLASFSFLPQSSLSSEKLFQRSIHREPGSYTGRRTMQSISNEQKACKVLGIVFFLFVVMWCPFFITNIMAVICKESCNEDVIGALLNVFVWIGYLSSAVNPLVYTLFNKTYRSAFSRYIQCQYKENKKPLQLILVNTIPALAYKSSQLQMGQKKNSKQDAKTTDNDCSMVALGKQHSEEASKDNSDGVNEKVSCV

Regarding `Cc1ccc(-c2c(Cl)nc(C#N)n2S(=O)(=O)N(C)C)cc1`, the Potency is 15.3 µM (active) in assay [1] and 9.68 µM (active) in assay [2]. Further, the Potency result in [3], in assay [4], in assay [5], in assay [6], in [7] and in [8] was “inactive” each time. For the same compound, the Potency result in assay [9], in assay [10], in [11], in assay [12], in [13] and in [14] was “inactive” in each case. In addition, in [15], the Potency result was “inactive”.
As for `CCOC(=O)OC1=C(c2cc(C)ccc2C)C(=O)NC12CCC(OC)CC2` (centres undefined), the Potency result in assay [1], in [2], in assay [3], in [4], in [5] and in [6] was “inactive” throughout. For the same compound, the Potency result in assay [8], in assay [9], in assay [10], in assay [11], in [12] and in assay [13] was “inactive” each time. Also, the Potency result in assay [16], in [14] and in assay [17] was “inactive” throughout. The Potency in [7] is 40.8 µM (active).
For `O=C(Oc1ccc(Br)cc1)N1CCN2CCC1CC2`, the Potency result in [1], in assay [2], in assay [3], in [4], in assay [6] and in [7] was “inactive” in each case. Also, the Potency entry in assay [8], in assay [9], in assay [18], in [10], in assay [11] and in assay [13] was “inactive” each time. The Potency result in assay [19], in assay [16], in assay [14] and in [17] was “inactive” each time.
Take `CO/C=C(/C(=O)OC)c1ccccc1COc1cccc(C(F)(F)F)n1`: the Potency entry in [1], in [2], in assay [3], in assay [4], in assay [5] and in assay [6] was “inactive” throughout. In addition, the Potency result in [7], in assay [9], in assay [10], in assay [11], in assay [12] and in assay [13] was “inactive” in each case. For the same compound, the Potency result in [19], in assay [14], in [15] and in [17] was “inactive” each time.
For the compound `COC(=O)C(C)N(C(=O)Cc1ccccc1)c1c(C)cccc1C` (centres undefined), the Potency result in assay [1], in [2], in [3], in assay [4], in assay [5] and in assay [7] was “inactive” each time. Moreover, the Potency entry in assay [8], in assay [9], in assay [10], in assay [11], in assay [12] and in [14] was “inactive” in each case. Further, in assay [15], the Potency entry was “inactive”.
Consider `O=C(OC1CCCCC1)c1ccccc1C(=O)OC1CCCCC1`, for which the Potency result in assay [1], in [2], in assay [3], in assay [4], in assay [5] and in [6] was “inactive” in each case. The Potency result in assay [7], in assay [8], in assay [10], in assay [11], in assay [12] and in assay [13] was “inactive” throughout. The Potency entry in [16], in assay [14] and in assay [15] was “inactive” each time.
In the case of `CN/C(=N\[N+](=O)[O-])NCc1cnc(Cl)s1`, the Potency result in assay [1], in assay [2], in assay [3], in assay [4], in assay [5] and in [6] was “inactive” each time. Besides, the Potency result in assay [7], in assay [8], in assay [9], in [18], in [10] and in assay [11] was “inactive” throughout. Moreover, the Potency result in assay [12], in assay [13], in [19], in assay [14] and in assay [17] was “inactive” in each case.
Consider `O=C1C(=O)c2cccc3cccc1c23`, for which the Potency entry in assay [1], in assay [3], in assay [4], in [5], in assay [6] and in [7] was “inactive” throughout. The Potency entry in assay [8], in [10], in assay [11], in assay [12], in assay [13] and in assay [16] was “inactive” in each case. The Potency entry in assay [14], in assay [15] and in assay [17] was “inactive” throughout. Moreover, the Potency in assay [2] was 27.3 µM (active).
